Experimental data: the supplement of paper PMC10338343
± gives the standard deviation.

Assays:
[1] = tested on: MILI (PIWIL2) piRISC loaded with L1MC piRNA (26 nt); assay: pre-steady-state target cleavage rate (min^-1); guide: L1MC piRNA 5'p-UAACUAAAUACUAUGCAAGCUGUAGG; higher = faster piRNA-guided slicing of the target;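 note: 1 nM active piRISC with 0.1 nM target library at 33 °C single turnover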
In short: (§1)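 The pre-steady-state cleavage rate was calculated from a burst-and-steady-state fit. Data came from Cleave-'n-Seq, in which […] transcribed, DNA-blocked target RNA library was mixed with 1 nM active affinity-purified piRISC carrying one synthetic guide, with or without 500 nM GTSF1 partner protein, in HEPES–potassium acetate buffer at 33 °C for 0–8 or 0–960 min. Uncleaved targets were sequenced and normalised to depth and to weakly complementary targets, three trials were pooled, and k3 was capped at 0.0001 min^-1.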

[2] = tested on: EfPiwi piRISC loaded with L1MC piRNA (26 nt); assay: pre-steady-state target cleavage rate (min^-1); auxiliary factor: 500 nM Ephydatia muelleri Gtsf1; guide: L1MC piRNA 5'p-UAACUAAAUACUAUGCAAGCUGUAGG; MIWI and MILI are mouse PIWI proteins and EfPiwi is from a freshwater sponge; tags in brackets are library labels; higher = faster piRNA-guided slicing of the target
In short: as §1

[3] = auxiliary factor: 500 nM mouse GTSF1
[4] = auxiliary factor: none (no GTSF1)

Sequence	pre-steady-state target cleavage rate [1, 3]	pre-steady-state target cleavage rate [1, 4]	pre-steady-state target cleavage rate [2]
UCCUGCUACAGCUAGCUUAGUAUUUAGUUA	0.227 ± 0.018	0.00468 ± 0.0023	0.00973 ± 0.0029
UCCUGGAACACCUUGCUUAGUAUUUAGUUA	0.155 ± 0.028	0.00581 ± 0.0019	0.0036 ± 0.0033
UCCUGGAACAGCUUGCAAAGUAUAUAGUUA	0.116 ± 0.013	0.00404 ± 0.0021	0.00745 ± 0.0042
UCCUGCUGACAGCUUGCAUAGUAUUUAGUUA	0.327 ± 0.025	0.00993 ± 0.0029	0.0486 ± 0.013
UCCUCCUACAGCUUGCAUAGUAAUUAGUUA	0.275 ± 0.022	0.00666 ± 0.0023	0.0117 ± 0.0045
UCCUGGUACAGCGUUGCAUAGUAUUUAGUUA	0.196 ± 0.027	0.0109 ± 0.0053	0.00749 ± 0.0028
UCCUGGAUCACGUUGCAUAGUAUUUAGUUA	0.206 ± 0.019	0.00683 ± 0.0026	0.0686 ± 0.017
UCCUGCAACAGCAUGCAUAGUAUUUAGUUA	0.329 ± 0.023	0.00926 ± 0.0035	0.0232 ± 0.0055
UCCUGGAACAGCUUGCAAAGUAUUUAGUUA	0.135 ± 0.0089	0.00796 ± 0.0019	0.0333 ± 0.0089
UCCUGGAUGUCGUCUGCAUAGUAUUUAGUUA	0.106 ± 0.015	0.00397 ± 0.0027	0.00907 ± 0.0032
UCCUGCUACACGUUGCAUAGUAUUUAGUUA	0.289 ± 0.026	0.0118 ± 0.0026	0.0175 ± 0.0063
UCCUGGAACAGCAUGCAUACUAUUUAGUUA	0.0727 ± 0.0093	0.00273 ± 0.0026	0.00762 ± 0.0026
UCCUGCCUACAGCUUGCAUAGUAUUUAGUUA	0.342 ± 0.022	0.0113 ± 0.0037	0.0909 ± 0.021
UCCUGGAACAGCUUGCAUUGUAAUUAGUUA	0.184 ± 0.023	0.00389 ± 0.0028	0.00225 ± 0.0022
UCCUGGUAGAGGUUGCAUAGUAUUUAGUUA	0.185 ± 0.024	0.0103 ± 0.0031	0.00483 ± 0.0034
UCCUGCUACAGCUUGCAUAGUAUUUUAGUUA	0.283 ± 0.023	0.0106 ± 0.0025	0.00822 ± 0.0026
UCCUCCUACUGCUUGCAUACUAUUUAGUUA	0.0694 ± 0.011	0.00355 ± 0.0019	0.0106 ± 0.0044
UCCUGGAUGUGCUUGCAUCGUAUUUAGUUA	0.0778 ± 0.017	0.0103 ± 0.0028	0.00598 ± 0.0028
UCCUCCUACAGCUUGCAUAGUAUAUUGUUA	0.128 ± 0.019	0.00269 ± 0.0025	0.00489 ± 0.003
UCCUGCACAGCUUGCAUAGUAUUUAGUUA	0.317 ± 0.018	0.00995 ± 0.0028	0.0745 ± 0.016
UCCUCCUACAGCUUGGAUAGUAUUUUGUUA	0.164 ± 0.028	0.00424 ± 0.0026	0.00565 ± 0.0022
UCCUCCUACCAGCUUGCAUAGUAUUUAGUUA	0.275 ± 0.017	0.00841 ± 0.0025	0.0186 ± 0.0056
UCCUGGUACAGCUUGAAUAGUAUUUAGUUA	0.302 ± 0.055	0.00915 ± 0.0046	0.0053 ± 0.0028
UCCUGGAACUGCUUGCAUAGUAUAUAGUUA	0.128 ± 0.021	0.00491 ± 0.0025	0.0584 ± 0.021

Sequence	pre-steady-state target cleavage rate [1, 3]	pre-steady-state target cleavage rate [1, 4]	pre-steady-state target cleavage rate [2]
UCCUGGUACAGCUUGCAUAGUAUAAAGUUA	0.193 ± 0.046	0.00524 ± 0.0029	0.00482 ± 0.0022
UCCUGGAUCAGCUGUGCAUAGUAUUUAGUUA	0.232 ± 0.017	0.0109 ± 0.0034	0.0791 ± 0.016
UCCUGGAUGUCCUUGCAUAGUAUGUUAGUUA	0.0434 ± 0.0088	0.00471 ± 0.0025	0.00355 ± 0.0035
UCCUGGUACAGGUUGCAUUGUAUUUAGUUA	0.175 ± 0.023	0.0117 ± 0.0031	0.0047 ± 0.0018
UCCUGGAUGUCGUGCAUAGUAUUUAGUUA	0.115 ± 0.014	0.00386 ± 0.0022	0.00802 ± 0.003
UCCUGGUACAAGCUUGCAUAGUAUUUAGUUA	0.196 ± 0.024	0.0121 ± 0.0042	0.0481 ± 0.014
UCCUGGAUGUCGUGUGCAUAGUAUUUAGUUA	0.102 ± 0.015	0.00602 ± 0.0035	0.0038 ± 0.0033
UCCUGCUACAGCUUGCAUUGUAUUUUGUUA	0.159 ± 0.024	0.00301 ± 0.0027	0.00346 ± 0.0021
UCCUGGAUCAGCUGGCAUAGUAUUUAGUUA	0.253 ± 0.023	0.00736 ± 0.0024	0.0104 ± 0.0026
UCCUGGAUCAGCUUGCAUAGUAUUUAGGUUA	0.271 ± 0.027	0.00531 ± 0.0025	0.00516 ± 0.0024
UCCUGGUACAGCUAGCAUAGUAUUUUGUUA	0.085 ± 0.028	0.00427 ± 0.0033	0.00396 ± 0.0023
UCCUGCUACAGCUUGCAUAGUAUUUAGGUUA	0.265 ± 0.042	0.00346 ± 0.0028	0.00526 ± 0.0014
UCCUGCUACUGGUUGCAUAGUAUUUAGUUA	0.251 ± 0.018	0.0113 ± 0.0029	0.0113 ± 0.0035
UCCUCUACAGCUUGCAUAGUAUUUAGUUA	0.31 ± 0.013	0.00953 ± 0.0028	0.183 ± 0.045
UCCUCCUACAGCUUAGCAUAGUAUUUAGUUA	0.314 ± 0.017	0.0112 ± 0.0024	0.0919 ± 0.025
UCCUGGAACCGCUUGCAUAGUAUUUAGUUA	0.265 ± 0.015	0.0108 ± 0.002	0.0172 ± 0.0054
UCCUCCUUCAGCUUGCAUACUAUUUAGUUA	0.0786 ± 0.013	0.00296 ± 0.0027	0.00784 ± 0.0025
UCCUGGUACAGCUUGCAUAGUAUUUAGAUA	0.149 ± 0.033	0.00493 ± 0.0028	0.00705 ± 0.0034
UCCUGCUACAGCUUGCAUAGUAUCUUAGUUA	0.259 ± 0.027	0.00985 ± 0.0022	0.00633 ± 0.0017
UCCUCCUUCAGCUAGCAUAGUAUUUAGUUA	0.228 ± 0.017	0.00519 ± 0.0022	0.0131 ± 0.0046
UCCUGGAUGUCCUUGCACAGUAUUUAGUUA	0.145 ± 0.028	0.00389 ± 0.0023	0.00454 ± 0.0024
UCCUCGUACAGCUUGCAUAGUAUUUUGUUA	0.143 ± 0.016	0.00289 ± 0.0028	0.007 ± 0.0031
UCCUGGAUCAGUUUGCAUAGUAUUUAGUUA	0.24 ± 0.02	0.0104 ± 0.0027	0.128 ± 0.021
